Source: the supplement of paper PMC12340641
Where a name gives a salt, the structure may show the parent alone.

Each compound was assayed against IKZF1 (dCK*-IKZF1 fusion in HEK293FT) (UniProt Q13422) (assay: inhibition of IKZF1 HTRF signal (DMSO = 0%, pomalidomide 10 uM = 100%); higher = lower IKZF1 protein level). Settings: compound concentration: 5 uM, overnight (~20 h).
Summary of the method: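 HEK293FT cells stably expressing a dCK*-IKZF1 fusion (2000/well, 384-well) were treated overnight at 37 °C with 5 μM compound in single wells. They were then lysed 30 min at room temperature, and lysate was incubated overnight with a commercial HTRF total-IKZF1 antibody kit. The time-resolved FRET ratio (665/620 nm) was background-subtracted. Percent inhibition of IKZF1 signal was normalised per plate to vehicle (0%) and a reference degrader (100%).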

Chain of IKZF1 (dCK*-IKZF1 fusion in HEK293FT) (Q13422 whole entry, looked up, the tested form may be a part): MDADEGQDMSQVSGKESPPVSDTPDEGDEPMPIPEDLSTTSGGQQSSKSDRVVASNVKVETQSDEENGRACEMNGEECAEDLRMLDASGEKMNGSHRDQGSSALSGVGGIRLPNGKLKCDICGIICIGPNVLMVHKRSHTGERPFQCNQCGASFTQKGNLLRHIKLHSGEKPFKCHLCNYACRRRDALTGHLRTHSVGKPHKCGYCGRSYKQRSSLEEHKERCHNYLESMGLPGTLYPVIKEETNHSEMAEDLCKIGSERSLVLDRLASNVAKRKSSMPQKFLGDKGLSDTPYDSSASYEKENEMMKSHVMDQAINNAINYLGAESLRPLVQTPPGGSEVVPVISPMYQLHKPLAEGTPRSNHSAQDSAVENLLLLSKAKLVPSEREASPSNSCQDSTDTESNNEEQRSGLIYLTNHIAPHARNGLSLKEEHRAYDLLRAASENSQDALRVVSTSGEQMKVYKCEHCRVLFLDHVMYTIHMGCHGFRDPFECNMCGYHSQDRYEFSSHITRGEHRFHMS

Compound | inhibition of IKZF1 HTRF signal
O=C(/C=C/c1ccc(O)c(O)c1)OCCc1ccccc1 [caffeic-acid-phenethyl-ester] | -31.4%
CCC(C)c1ccc(NC(=O)Cn2cnc3c2c(=O)n(C)c(=O)n3C)cc1 (stereo not drawn) | -44.5%
CN1CCC[C@@H]1CCO[C@](C)(c1ccccc1)c1ccc(Cl)cc1 [Clemastine Fumarate] | 6.24%
O=[N+]([O-])c1ccc2nc(COCc3nc4ccc([N+](=O)[O-])cc4[nH]3)[nH]c2c1 | -34.1%
COc1ccc2nc3cc(Cl)ccc3c(Nc3cc(CN4CCCC4)c(O)c(CN4CCCC4)c3)c2n1 | -32.1%

The compounds below were run on HEK293FT dCK*-only (assay: relative growth in counter assay (no AraC = 100%, AraC + DMSO = 0%); higher = more growth rescue independent of IKZF1). Settings: compound concentration: 5 uM; AraC concentration: 0.3 uM; overnight pretreatment + 4 days AraC.
Summary of the method: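 In 384-well plates, 300 HEK293FT cells per well expressing an engineered kinase construct alone got 5 μM compound 2 h after seeding. After overnight at 37 °C, 0.3 μM nucleoside suicide substrate plus medium was applied for 4 days. Counting of Hoechst 33342-stained nuclei by imaging on day 5 was normalised per plate, with 100% for no-substrate wells and 0% for substrate plus vehicle.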

Compound | relative growth in counter assay
COC1=C2C[C@@H](C)C[C@H](OC)[C@H](O)[C@@H](C)/C=C(\C)[C@H](OC(N)=O)[C@@H](OC)/C=C\C=C(/C)C(=O)NC(=CC1=O)C2=O [Geldanamycin] | -32.6%
CN1CCN(c2ncc(-c3cc(Cl)cc(Cl)c3Cl)c(N)n2)CC1 [sipatrigine] | 5.22%
O=C(O)c1ccccc1Nc1ccc(CCc2ccc(Cl)c(Cl)c2)cc1 | 8.33%
O=C(CCCCCCC(=O)NO)NO | -7.76%
O=C(OC)C1=C(C)NC(C)=C(C(OCCCN3CCC(C4=CC=CC=C4)(C5=CC=CC=C5)CC3)=O)[C@@H]1[C@]2=CC=CC([N+]([O-])=O)=C2 [dexniguldipine] | -15.1%
O=C(Nc1cc(C(F)(F)F)cc(C(F)(F)F)c1)Nc1c(Br)cc(Br)cc1-c1nnn[nH]1 | -2.42%
CC(CNC1CCCCC1)OC(=O)c1ccccc1 (stereo not drawn) [hexylcaine] | 0.35%
COC(=O)C1=C(C)NC(C)=C(C(=O)OCC(C)C)C1c1ccccc1[N+](=O)[O-] (stereo not drawn) [Nisoldipine] | -8.81%
CCCCC/N=c1/ccn(Cc2ccccc2)c2ccccc12 | -2.74%
NC(=O)c1nnn(Cc2cc(Cl)c(C(=O)c3ccc(Cl)cc3)c(Cl)c2)c1N [carboxyamidotriazole] | -4.77%
CC(O)(C(=O)Nc1ccc(S(=O)(=O)c2ccccc2)cc1)C(F)(F)F (stereo not drawn) | -0.27%
CN(C)CCCN1c2ccccc2Sc2ccc(C(F)(F)F)cc21 | 6.11%
Cc1cc(Nc2ncc(Cl)c(Nc3ccccc3S(=O)(=O)C(C)C)n2)c(OC(C)C)cc1C1CCN(CC(=O)NCCOCCOCCOCCOCCOCCNc2cccc3c2C(=O)N(C2CCC(=O)NC2=O)C3=O)CC1 (stereo not drawn) | 6.9%
Oc1c(Cl)cc(Cl)cc1Sc1cc(Cl)cc(Cl)c1O | -3.52%
CNC(=O)c1cccc(-c2ccc3c(N4CCOC[C@@H]4C)nc(N4CCOC[C@@H]4C)nc3n2)c1 [Vistusertib (AZD2014)] | -33%
COc1ccc2c(C)nc(Nc3nc(C)c(C)c(O)n3)nc2c1 [madrasin] | 6.01%
COc1cc(C(=O)NS(=O)(=O)c2ccccc2C)ccc1Cc1cn(C)c2ccc(NC(=O)OC3CCCC3)cc12 [Zafirlukast (Accolate)] | 0.38%
CC(NCCC(c1ccccc1)c1ccccc1)c1ccccc1 (stereo not drawn) [fendiline] | -1.99%
COc1cccc2c(O)c3c(O)c4c(c(O)c3c(O)c12)=C(O[C@H]1C[C@H](N)[C@H](O)[C@H](C)O1)C[C@](O)(C(=O)CO)C=4 [Doxorubicin HCl] | -34.4%

Compound | relative growth in counter assay
O=C1Nc2ccc(I)cc2/C1=C/c1cc(Br)c(O)c(Br)c1 | 4.46%
CC[C@@]1(O)C(=O)OCc2c1cc1n(c2=O)Cc2cc3c(N)cccc3nc2-1 [9-aminocamptothecin] | -33.7%
O=C1[C@H]2CCCC[C@H]2C(=O)N1CCCCN1CCN(c2nsc3ccccc23)CC1 [Perospirone] | 19.5%
CN1CCN(Cc2ccc(-c3cnc4[nH]cc(-c5ccc6[nH]ccc6c5)c4c3)cc2)CC1 | -34.1%
COc1cc(OC)c(/C=C2/C(=O)Nc3ccccc32)c(OC)c1 | -33.5%
CO[C@H]1O[C@@H]2O[C@@]3(C)CC[C@H]4[C@H](C)CC[C@@H]([C@H]1C)[C@@]24OO3 [Artemether] | -7.46%
CSc1nc2cc(Cl)c(Oc3cccc(Cl)c3Cl)cc2[nH]1 | 2.75%
O=c1[nH]c(=O)n([C@H]2C[C@H](O)[C@@H](CO)O2)cc1F [Floxuridine] | -29.6%
CCOC(=O)Nc1nc2ccccc2[nH]1 | 2.38%
COc1ccc(/C=C/C(=O)/C=C(O)/C=C/c2ccc(OC)c(OC)c2)cc1OC [Dimethylcurcumin, ASC-J9] | -25.6%
C[C@@H]1CC(=O)c2c(ccc3c2C(=O)c2cccc(O)c2C3=O)C1 [ochromycinone] | 6.7%
NCCNc1ccc(NCCN)c2c1C(=O)c1ccncc1C2=O.O=C(O)/C=C\C(=O)O.O=C(O)/C=C\C(=O)O [Pixantrone (dimaleate)] | -13%
COc1ccccc1Oc1c(NS(=O)(=O)c2ccc(C)cn2)nc(-c2ccncc2)nc1OC [Avosentan] | -4.67%
COCC(=O)O[C@]1(CCN(C)CCCc2nc3ccccc3[nH]2)CCc2cc(F)ccc2[C@@H]1C(C)C [mibefradil] | -13.3%
O=C(/C=C/c1ccc(O)c(O)c1)OCCc1ccccc1 [caffeic-acid-phenethyl-ester] | -29%
CCC(C)c1ccc(NC(=O)Cn2cnc3c2c(=O)n(C)c(=O)n3C)cc1 (stereo not drawn) | -2.66%
CN1CCC[C@@H]1CCO[C@](C)(c1ccccc1)c1ccc(Cl)cc1 [Clemastine Fumarate] | 4.09%
O=[N+]([O-])c1ccc2nc(COCc3nc4ccc([N+](=O)[O-])cc4[nH]3)[nH]c2c1 | -3.14%
COc1ccc2nc3cc(Cl)ccc3c(Nc3cc(CN4CCCC4)c(O)c(CN4CCCC4)c3)c2n1 | -29.1%
